Drawing on the antibiotic and cytotoxicity screens of Wong et al. (2023), this text covers cytotoxicity call for 46 molecules.

The whole screen tested about 39,000 compounds, of which about 3,300 (8.5%) were called active. The entries come from a sample that favours actives as a whole.

The test has as its system HepG2. Kind of test: cytotoxicity call (relative viability < 0.9). The conditions noted are these: 10 µM.
For the molecule `C[C@H](CO)N1C[C@H](C)[C@H](CN(C)Cc2ccc(C(F)(F)F)cc2)OCc2ccccc2-c2ccccc2C1=O`, the cytotoxicity call is “inactive”. The value for `O=C(O)c1cc(N=Nc2ccc(S(=O)(=O)Nc3ccccn3)cc2)ccc1O` was “inactive”; that for `CCCCCCOc1cccc(N)c1` was “inactive”. The value for `C[C@@H]1CN([C@@H](C)CO)C(=O)c2cc(C#CCN(C)C)cnc2O[C@@H]1CN(C)C(=O)CN1CCOCC1` was “inactive”; that for `C[C@@H]1CCCCO[C@H](CN(C)C(=O)Nc2ccc(F)cc2)[C@H](C)CN([C@H](C)CO)C(=O)c2cc(NC(=O)Cc3ccccc3)ccc2O1` was “inactive”; that for `O=C(CCCCCNC(=O)OCc1ccc(CO[C@H]2C[C@@H](c3ccc(C(F)(F)F)cc3)C=C(C(=O)N3CCN(Cc4ccc5c(c4)OCO5)CC3)O2)cc1)NO` was “inactive”. To `C[C@H](CO)N1C[C@H](C)[C@@H](CN(C)Cc2ccc(Oc3ccccc3)cc2)Oc2ccc(NC(=O)Cc3ccccc3)cc2C1=O` belongs “inactive”; to `C[C@H](CO)N1C[C@H](C)[C@H](CN(C)C(=O)Nc2cccc3ccccc23)Oc2c(NC(=O)Nc3ccc(C(F)(F)F)cc3)cccc2C1=O`, “active”; to `COc1ccc(CN(C)C[C@H]2OCCCC[C@H](C)Oc3ccc(NC(=O)Nc4ccc(OC)cc4)cc3C(=O)N([C@@H](C)CO)C[C@H]2C)cc1`, “active”.

As to `O=c1cc(-c2ccccc2)oc2ccc(O)cc12`, the cytotoxicity call was “inactive”.

In the case of `CC1NC(=O)C2CCCN2C(=O)C(CC(N)=O)NC(=O)C2CSSCC(N)C(=O)NC3CSSCC(NC1=O)C(=O)NC(C(C)O)C(=O)NCC(=O)NC(C(=O)NC(Cc1ccc(O)cc1)C(=O)O)CSSCC(NC(=O)C(Cc1ccc(O)cc1)NC(=O)C(CCC(=O)O)NC3=O)C(=O)N2` (stereo unspecified), the cytotoxicity call is “inactive”. `Cc1ccc(S(=O)(=O)Nc2ccc3c(c2)C(=O)N([C@@H](C)CO)C[C@H](C)[C@@H](CN(C)Cc2ccc(C(F)(F)F)cc2)OCCCC[C@@H](C)O3)cc1`: the cytotoxicity call is “active”. As to `COCC#Cc1cnc2c(c1)C(=O)N([C@H](C)CO)C[C@H](C)[C@@H](CN(C)C(=O)Nc1ccc(OC)cc1)O2`, the cytotoxicity call is “inactive”. The value for `C[C@@H]1CCCCO[C@H](CN(C)Cc2ccc(Cl)c(Cl)c2)[C@@H](C)CN([C@@H](C)CO)C(=O)c2cc(NS(=O)(=O)c3ccc(Cl)cc3)ccc2O1` was “active”.

For the molecule `C[C@@H]1CCCCO[C@@H](CN(C)Cc2ccccc2)[C@@H](C)CN([C@H](C)CO)C(=O)c2cc(NC(=O)Nc3cccc4ccccc34)ccc2O1`, the cytotoxicity call is “inactive”. The value for `CC[C@H](C)[C@H](N)C1=N[C@H](C(=O)N[C@@H](CC(C)C)C(=O)N[C@H](CCC(=O)O)C(=O)N[C@H](C(=O)N[C@H]2CCCCNC(=O)[C@H](CC(N)=O)NC(=O)[C@@H](CC(=O)O)NC(=O)[C@H](Cc3cnc[nH]3)NC(=O)[C@@H](Cc3ccccc3)NC(=O)[C@H]([C@@H](C)CC)NC(=O)[C@@H](CCCN)NC2=O)[C@@H](C)CC)CS1` was “inactive”.

As for `C[C@@H]1CN([C@H](C)CO)C(=O)Cc2cc(NC(=O)Nc3ccc(F)cc3)ccc2O[C@H]1CN(C)Cc1ccc(C(F)(F)F)cc1`, the cytotoxicity call is “active”. To `C=CCOC(=O)[C@@H]1[C@H]2C(=O)O[C@H](c3ccccc3)[C@H](c3ccccc3)N2[C@H](c2ccc(OCCOC(=O)[C@H]3C[C@H]4C(=O)N[C@@H](CC(C)C)C(=O)N4[C@H]3c3cccc(OCCO)c3)cc2)[C@@]12C(=O)Nc1ccccc12` belongs “inactive”; to `Oc1cccc(c1)/C/1=C/2\CC/C(=C(\c3cccc(c3)O)c3ccc([nH]3)/C(=C\3/C=CC(=N3)/C(=C\3/C=CC1=N3)c1cccc(c1)O)c1cccc(c1)O)N2`, “inactive”; to `CN(C)C(=O)C[C@@H]1CC[C@@H](NC(=O)C2CCOCC2)[C@@H](CO)O1`, “inactive”.

Take `O=C(C[C@H]1C[C@@H]2c3cc(NC(=O)c4ccc5c(c4)OCO5)ccc3O[C@@H]2[C@@H](CO)O1)NCC(F)(F)F`: the cytotoxicity call is “inactive”. With `C[C@H](CO)N1C[C@H](C)[C@@H](CN(C)CC2CCCCC2)Oc2ccc(NC(=O)Nc3ccc(C(F)(F)F)cc3)cc2C1=O`, the cytotoxicity call was “inactive”. For `NC(=O)c1ccc[n+](CC(=O)c2ccccc2)c1`, the cytotoxicity call was “inactive”. To `C[C@@H]1CN([C@H](C)CO)C(=O)c2cccc(NS(=O)(=O)c3ccccc3)c2O[C@@H]1CN(C)S(=O)(=O)c1cccs1` belongs “inactive”; to `CC1(C)C=Cc2c(c3c(c4c(=O)c(-c5ccc(O)cc5)coc24)OC(C)(C)CC3)O1`, “inactive”. To `Cc1ccc(S(=O)(=O)N(C)C[C@@H]2OCCCC[C@@H](C)Oc3ccc(NC(=O)Nc4ccc(F)cc4)cc3C(=O)N([C@H](C)CO)C[C@H]2C)cc1` belongs “active”; to `C[C@H](CO)N1C[C@H](C)[C@H](CN(C)Cc2ccc3c(c2)OCO3)Oc2c(NS(=O)(=O)c3cn(C)cn3)cccc2C1=O`, “inactive”; to `C=CCOC(=O)[C@H]1[C@@H]2C(=O)O[C@@H](c3ccccc3)[C@@H](c3ccccc3)N2[C@@H](c2ccc(OCCOC(=O)[C@H]3C[C@H]4C(=O)N[C@@H](CCCC[N+](C)(C)C)C(=O)N4[C@H]3c3ccc(O)cc3)cc2)[C@]12C(=O)Nc1ccc(I)cc12`, “inactive”. `COc1ccc(NC(=O)N(C)C[C@H]2Oc3ncc(C#CC(C)C)cc3C(=O)N([C@H](C)CO)C[C@H]2C)cc1`: the cytotoxicity call was “inactive”. To `Clc1ccc2ncccc2c1` belongs “inactive”; to `COc1ccc(CN(C)C[C@@H]2OCCCC[C@@H](C)Oc3ccc(NC(=O)CCC(F)(F)F)cc3C(=O)N([C@@H](C)CO)C[C@@H]2C)cc1`, “inactive”. `C[C@H](CO)N1C[C@H](C)[C@@H](CN(C)C(=O)Nc2ccc(F)cc2)Oc2ccc(NC(=O)Nc3ccc(C(F)(F)F)cc3)cc2C1=O`: the cytotoxicity call is “inactive”. The value for `C[C@@H]1CN([C@H](C)CO)C(=O)Cc2cc(NC(=O)Nc3ccc(C(F)(F)F)cc3)ccc2O[C@@H]1CN(C)Cc1ccncc1` was “active”. To `CC1(C)C=Cc2c(nc3ccccc3c2NCc2ccccc2)C1` belongs “active”; to `Cc1ccc(S(=O)(=O)N(C)C[C@@H]2Oc3ccc(N(C)C)cc3CC(=O)N([C@@H](C)CO)C[C@@H]2C)cc1`, “active”; to `COc1ccc(S(=O)(=O)Nc2cccc3c2O[C@H](CN(C)S(=O)(=O)c2ccc(C)cc2)[C@H](C)CN([C@@H](C)CO)C3=O)cc1`, “inactive”. For `COc1ccc2c3c([nH]c2c1)[C@H](CO)N(CC1CCCCC1)C[C@]13CN(C1)C(=O)Nc1cccc(c1)F`, the cytotoxicity call was “inactive”. For `Cc1ccc(S(=O)(=O)Nc2ccc3c(c2)C(=O)N([C@@H](C)CO)C[C@H](C)[C@H](CN(C)C(=O)CCC(F)(F)F)OCCCC[C@H](C)O3)cc1`, the cytotoxicity call is “inactive”. Regarding `C[C@H](CO)N1C[C@H](C)[C@@H](CN(C)S(=O)(=O)c2cccs2)Oc2c(NC(=O)C3CCOCC3)cccc2C1=O`, the cytotoxicity call is “inactive”. The value for `[N-]=[N+]=NCc1ccccc1C[C@]1(C(=O)NC[C@@H](O)CO)N=C(c2ccc(OCCCO)cc2)O[C@H]1c1ccccc1` was “inactive”; that for `C[C@H]1CN([C@@H](C)CO)C(=O)c2cccc(NC(=O)Nc3ccc(C(F)(F)F)cc3)c2O[C@H]1CN(C)Cc1ccc2c(c1)OCO2` was “inactive”. To `COc1ccc(S(=O)(=O)N2C[C@@H](O)COC[C@@H]3O[C@@H](CC(=O)N[C@@H]4CCN(Cc5ccccc5)C4)CC[C@H]32)cc1` belongs “inactive”; to `C[C@@H]1CN([C@H](C)CO)C(=O)c2cc(NS(=O)(=O)c3ccc(F)cc3)ccc2O[C@@H]1CN(C)Cc1ccc(Oc2ccccc2)cc1`, “active”; to `C[C@@H]1CCCCO[C@@H](CN(C)S(=O)(=O)c2ccccc2)[C@@H](C)CN([C@@H](C)CO)C(=O)c2cc(NC(=O)Nc3cccc4ccccc34)ccc2O1`, “inactive”. Regarding `Cc1ccc(S(=O)(=O)N(C)C[C@@H]2Oc3ccc(N(C)C)cc3CC(=O)N([C@@H](C)CO)C[C@H]2C)cc1`, the cytotoxicity call is “inactive”. For `C[C@@H]1CCCCO[C@@H](CN(C)C(=O)C2CCCCC2)[C@@H](C)CN([C@@H](C)CO)C(=O)c2cc(NC(=O)Nc3ccc(F)cc3)ccc2O1`, the cytotoxicity call was “inactive”.
